Counter-ions that a name gives are not always drawn.
test system: Saccharomyces cerevisiae; assay: fraction of cells in G1 phase (DNA content, flow cytometry); higher = more cells with unreplicated DNA (G1 delay); settings: temperature: 30 C; YPD; JTY2953 pdr5 snq2 (sensitized); drug added to: cultures diluted from stationary phase; 6-7 h
How it was run: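 Overnight cultures of sensitized JTY2953 were diluted 1∶200 into drug at a final 20 µg/ml and fixed after 6–7 h, and further runs treated dividing JTY2953 or BY4741, fixing them 6 h and 4.33 h later respectively. All growth used YPD at 30°C with S. cerevisiae and library drugs. After ethanol fixation and SYTOX Green staining, flow cytometry recorded 10,000 events. The G1 fraction equals the Dean-Jett-Fox G1 peak area over the G1 plus G2/M areas.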

SMILES | fraction of cells in G1 phase
CN1CCN(C2=Nc3ccccc3Sc3ccc(Cl)cc32)CC1 [Clothiapine] (58.1596 µM) | 0.431
Nc1nc(O)c2ncn(CCC(CO)CO)c2n1 [Penciclovir] (78.9694 µM) | 0.461
CO[C@H]1/C=C/O[C@@]2(C)Oc3c(C)c(O)c4c(O)c(c(/C=N/N5CCN(C)CC5)c(O)c4c3C2=O)NC(=O)/C(C)=C\C=C\[C@H](C)[C@H](O)[C@@H](C)[C@@H](O)[C@@H](C)[C@H](OC(C)=O)[C@@H]1C [Rifampicin] (24.3025 µM) | 0.502
COc1ncnc(NS(=O)(=O)c2ccc(N)cc2)c1OC [Sulfadoxine] (64.4467 µM) | 0.474
CCCC(CCC)C(=O)O [Valproic acid] (138.681 µM) | 0.541
COc1ccc2cc([C@H](C)C(=O)O)ccc2c1 [Naproxen] (86.8561 µM) | 0.514
O=C1C(=O)c2ccccc2C(O)=C1C1CCC(c2ccc(Cl)cc2)CC1 (stereo not drawn) [Atovaquone] (54.5185 µM) | 0.493
CC12CC3CC(C)(C1)CC(N)(C3)C2 [Memantine HCl] (111.54 µM) | 0.532
CO[C@@H]1[C@H](OC(=O)/C=C/C=C/C=C/C=C/C(=O)O)CC[C@]2(CO2)[C@H]1[C@@]1(C)O[C@@H]1CC=C(C)C [Fumagillin] (43.6151 µM) | 0.518
CS(=O)(=O)c1ccc([C@H](O)[C@@H](COC(=O)CN)NC(=O)C(Cl)Cl)cc1 [Thiamphenicol glycinate] (48.3934 µM) | 0.478
CCN1CCN(C(=O)N[C@@H](C(=O)N[C@@H]2C(=O)N3C(C(=O)O)=C(CSc4nnnn4C)CS[C@H]23)c2ccc(O)cc2)C(=O)C1=O [Cefoperazone acid] (30.9752 µM) | 0.487
COc1cc2nc(N3CCN(C(=O)C4CCCO4)CC3)nc(N)c2cc1OC (stereo not drawn) [Terazosin HCl] (51.6206 µM) | 0.504
CCn1cc(C(=O)O)c(=O)c2cc(F)c(N3CCNC(C)C3)c(F)c21 (stereo not drawn) [Lomefloxacin HCl] (56.9223 µM) | 0.489
NC1CCN(c2nc3c(cc2F)c(=O)c(C(=O)O)cn3-c2ccc(F)cc2F)C1 (stereo not drawn) [Tosufloxacin] (49.4619 µM) | 0.428
C[C@]12C=CC(=O)C=C1CC[C@H]1[C@@H]3C[C@@H](O)[C@](O)(C(=O)CO)[C@@]3(C)C[C@H](O)[C@@]12F [Triamcinolone] (50.7043 µM) | 0.483
NC12CC3CC(CC(C3)C1)C2 [Amantadine HCl] (106.553 µM) | 0.505
CCOC(=O)C1=C(C)NC(C)=C(C(=O)OC)C1c1cccc([N+](=O)[O-])c1 (stereo not drawn) [Nitrendipine] (55.4985 µM) | 0.472
c1ccc2c(CC3=NCCN3)cccc2c1 [Naphazoline HCl] (95.1108 µM) | 0.456
COc1cc2nc(N(C)CCCNC(=O)C3CCCO3)nc(N)c2cc1OC (stereo not drawn) [Alfuzosin] (51.3611 µM) | 0.523

SMILES | fraction of cells in G1 phase
CC(=O)[C@H]1CC[C@H]2[C@@H]3CC=C4C[C@@H](O)CC[C@]4(C)[C@H]3CC[C@]12C [Pregnenolone] (63.1936 µM) | 0.586
CCCc1nc(C)c2c(=O)nc(-c3cc(S(=O)(=O)N4CCN(CC)CC4)ccc3OCC)[nH]n12 [Vardenafil] (40.9322 µM) | 0.511
CCn1cc(C(=O)O)c(=O)c2cc(F)c(N3CCN(C)CC3)cc21 [Pefloxacine mesylate] (59.9942 µM) | 0.465
NC(N)=Nc1nc(CSCC/C(N)=N/S(N)(=O)=O)cs1 [Famotidine] (59.2687 µM) | 0.499
CN(C)C(=O)C(CCN1CCC(O)(c2ccc(Cl)cc2)CC1)(c1ccccc1)c1ccccc1 [Loperamide] (38.9864 µM) | 0.512
CC(=O)O[C@]1(C(C)=O)CC[C@H]2[C@@H]3C=C(Cl)C4=CC(=O)[C@@H]5C[C@@H]5[C@]4(C)[C@H]3CC[C@@]21C [Cyproterone acetate] (47.9675 µM) | 0.597
OCCOCCN1CCN(C2=Nc3ccccc3Sc3ccccc32)CC1 [Quetiapine fumarate] (22.6473 µM) | 0.499
CCN(Cc1ccncc1)C(=O)C(CO)c1ccccc1 (stereo not drawn) [Tropicamide] (70.3331 µM) | 0.521
CN(C(=O)CCCOc1ccc2[nH]c(=O)ccc2c1)C1CCCCC1 [Cilostamide] (58.4041 µM) | 0.499
CN[C@@H]1[C@H](O)[C@H](NC)[C@H]2O[C@@]3(O)C(=O)C[C@@H](C)O[C@H]3O[C@@H]2[C@H]1O [Spectinomycin] (60.1763 µM) | 0.485
Cn1cnc([N+](=O)[O-])c1Sc1ncnc2[nH]cnc12 [Azathioprine] (72.1241 µM) | 0.465
N=C(N)N1CCc2ccccc2C1 [Debrisoquin sulfate] (114.132 µM) | 0.513
O=C(NCCNCC(O)COc1ccc(O)cc1)N1CCOCC1 (stereo not drawn) [Xamoterol hemifumarate] (58.9284 µM) | 0.518
CN1CCc2cccc3c2[C@H]1Cc1ccc(O)c(O)c1-3 [Apomorphine r (-)] (74.8137 µM) | 0.483
C[C@H]1[C@H](NC(=O)/C(=N\OC(C)(C)C(=O)O)c2csc(N)n2)C(=O)N1S(=O)(=O)O [Aztreonam] (45.9309 µM) | 0.489
CCCCC(C)(O)C/C=C/[C@H]1[C@H](O)CC(=O)[C@@H]1CCCCCCC(=O)OC (mixture of isomers) [Misoprostol] (52.2814 µM) | 0.499
COc1ccc([C@@H]2Sc3ccccc3N(CCN(C)C)C(=O)[C@@H]2OC(C)=O)cc1 [Diltiazem] (44.3459 µM) | 0.544
CCCCCN(C)CCC(O)(P(=O)(O)O)P(=O)(O)O [Ibandronate] (62.65 µM) | 0.474
N=C(N)N/N=C/c1c(Cl)cccc1Cl [Guanabenz acetate] (86.548 µM) | 0.488

From the supplement of paper PMC3342239
